Giardia FBPA inh: inhibitors of Giardia lamblia fructose-1,6-bisphosphate aldolase | 0.71% of 290,000 active | purified Giardia FBPA | A8B2U2 | Potency, µM (doses to about 59.6 µM), for inactives: at the highest dose activity, negative = inhibition, actives largely listed as inhibitors | AID 2451; note: % is set by controls: 0 for no effect and ±100 for the full control effect; nearly all actives have a fitted effect of over 55% in size
Target sequence (A8B2U2 whole entry, looked up): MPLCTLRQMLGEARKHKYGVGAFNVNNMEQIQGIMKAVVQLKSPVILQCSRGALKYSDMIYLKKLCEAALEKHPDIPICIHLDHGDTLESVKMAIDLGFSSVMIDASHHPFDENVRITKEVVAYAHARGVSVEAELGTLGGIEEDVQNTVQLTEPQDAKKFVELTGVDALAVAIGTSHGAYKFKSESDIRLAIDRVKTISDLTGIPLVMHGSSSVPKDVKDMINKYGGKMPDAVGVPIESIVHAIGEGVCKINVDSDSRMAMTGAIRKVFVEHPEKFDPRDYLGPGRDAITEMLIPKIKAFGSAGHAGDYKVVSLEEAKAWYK
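40 nM FBPA preincubated 10 min at RT with compound (up to 57.5 uM final), then substrate plus GAPDH/TPI/NAD/arsenate coupling and diaphorase/resazurin added. Fluorescence read after 20 min at RT, 525/598 nm.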
SARS PLpro yeast: blocks SARS-CoV papain-like protease in a yeast assay | S. cerevisiae expressing SARS-CoV PLpro, growth rescue | 0.19% of 330,000 active | Potency, µM (top dose mostly 32.9 µM), for the others: at the top dose activity, positive = growth rescue, actives largely listed as activators; calls by dose curve; note: 0% is about no effect; nearly all actives have a fitted effect of over 55% in size
TbPYK inhibitor: inhibitors of Trypanosoma brucei pyruvate kinase. AID 624173. 0.12% of 410,000 active. TbPYK enzyme, Kinase-Glo Plus ATP luminescence, 45 min. Q57TT1. Potency, µM (highest dose often 76.8 µM), inactives show top-dose activity, negative = inhibition, actives largely listed as inhibitors; note: % is set by controls: 0 for no effect and ±100 for the full control effect; nearly all actives have a fitted effect of over 50% in size
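ADP (130 uM final) triggers the TbPYK reaction after compound addition; incubation is 45 min at room temperature. Kinase-Glo Plus is then added and luminescence imaged. Normalized data are fitted to concentration-effect curves.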
RE007 growth inh: less growth of the S. pombe RE007 Vpr strain; 0.21% of 360,000 active; AID 651644; S. pombe RE007 Vpr strain, BacTiter-Glo ATP luminescence, 24 h; Potency, µM (top dose mostly 92.2 µM), for the others: top-dose activity change, negative = less growth, actives largely listed as inhibitors; active = well fitted falling curve with a large enough effect; inconclusive = small, poorly fitted or top-dose-only effect; inactive = no such curve, though single readings can be large or run the other way; note: % is set by controls: 0 for no effect and ±100 for the full control effect; nearly all actives have a fitted effect of over 50% in size
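Fission yeast RE007 carrying one integrated HIV-1 vpr copy, seeded at OD 0.01 in PMG+AL medium with 23 nL pinned compound. Grown 24 h at 30 degrees; viability read by BacTiter-Glo luminescence after 5 min.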
LmPK inh: LmPK (Leishmania mexicana) enzyme inhibition. Q27686. purified LmPK, Kinase-Glo ATP luminescence, 1 h. Potency, µM (titrated, usually from 57.5 µM), for the others: at the top dose activity change, negative = inhibition, usual class: inhibitors. 0.37% of 290,000 active. AID 1721; note: % is set by controls: 0 for no effect and ±100 for the full control effect
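Purified LmPK (0.1 nM) converted ADP (0.1 mM) to ATP with PEP (0.5 mM) in imidazole buffer pH 7.2 with KCl and MgCl2, 1 h at room temperature. ATP was read by Kinase-Glo luminescence; data normalized to uninhibited and no-enzyme controls.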
Numbers without * were called inactive; ? = inconclusive; . = no result given; [ ] = another dose, or the depositor's remark. Sampled rows, rich in hits. Any-hit rate of the full collection: about 1.1%. Unless noted, calls come from the whole dose curve; as a rule, active = well fitted curve in the direction sought with a large enough effect; inconclusive = small, poorly fitted or top-dose-only effect, or another doubt; inactive = no such curve, though single readings can be large; an effect the other way counts as inactive or inconclusive. Potency is the fitted concentration of half-maximal effect.

SMILES | Giardia FBPA inh | SARS PLpro yeast | TbPYK inhibitor | RE007 growth inh | LmPK inh
COc1ccc(NC(=O)C2CC(=O)n3cnnc3S2)cc1 (stereo unspecified) | ? | -41.3% | -23.4% | ? | 12.5%
CCc1nc(C)cn1S(=O)(=O)c1ccc(Cl)c(Cl)c1OC | . | . | 0.0% | . | .
CC(NC(=S)Nc1ccccc1OC(F)F)C(C)(C)C (stereo unspecified) | -6.6% | 11.2µM* | -0.6% | -6.6% | 3.5%
CCNC(=O)c1c(NC(=O)C2COc3ccccc3O2)sc2c1CCCC2 (stereo unspecified) | 3.3% | 5.0% | 0.1% | 0.1% | 15.6%
Cn1nc(-c2ccccc2)nc1-c1ccccc1 | . | -7.7% | -0.5% | -3.9% | .
COc1cc(C(=O)Nc2ccc(C(=O)O)cc2)ccc1OC(C)=O | -3.0% | -0.4% | -3.8% | -11.8% | 25.1µM*
CCCc1cc(N2CCN(c3ccccc3F)CC2)n2cnnc2n1 | . | . | -0.2% | . | .
Cc1ccc(C)c(NC(=O)CCc2c(C)n(C)c3cc(-c4ccccc4C)nn3c2=O)c1 | . | . | 2.5% | . | .
Nc1ccc(S(=O)(=O)N2CCCC2C(=O)O)cc1 (stereo unspecified) | -7.7% | -0.9% | 4.0% | 6.4% | -0.3%
COc1ccc(NC(=O)CN2CCc3ccccc3C2)cc1S(=O)(=O)N1CCOCC1 | 4.0% | 11.4% | 0.3% | 3.1% | 0.0%
CN1/C(=C\C(=O)c2cccs2)Sc2ccccc21 | -26.4% | -25.4% | -17.4% | -19.0% | 11.2µM*
CC(=O)N1CCc2cc(S(=O)(=O)NC(Cc3ccccc3)C(=O)Nc3ccc(C)cc3C)ccc21 (stereo unspecified) | . | . | -12.0% | . | .
O=C(NC(=S)NCCSc1ccccc1)c1cccnc1 | -0.3% | 10µM* | 11.2% | 4.6% | 1.9%
C=CCNC(=O)c1ccc2c3n(nc2c1)-c1ccccc1CO3 | -0.1% | -8.6% | ? | ? | 14.1µM*
Cc1cccc(-n2ncc3c(N4CCOCC4)ncnc32)c1 | -14.8% | -23.7% | -14.1% | -18.8% | 25.1µM*
S=c1[nH]nc(CCc2nc3ccccc3[nH]2)n1-c1cccc(Cl)c1 | -1.4% | -0.1% | ? | 2.1% | 10µM*
CCn1c(C(c2ccccc2)c2ccccc2)n[nH]c1=S | 6.1% | 1.6% | 8.91µM* | 8.8% | -18.0%
COc1ccc(NC(=O)CN2CCN(Cc3ccc4c(c3)OCO4)CC2)cc1OC | 17.7µM* | -1.4% | 4.6% | 2.5% | -23.6%
Cc1ccc(/C=N/NC(=O)CSc2nc3ccccc3n2C)s1 | 3.97µM* | 0.6% | 2.1% | 27.5% | -3.8%
Cc1cc(C)c(SSc2nnnn2-c2ccccc2)c(C)c1 | . | . | 3.55µM* | 12.7% | .
CN1[C@@H]2CCC[C@@H]1CC(NC(=O)c1nn(C)c3ccccc13)C2 (stereo partly specified) | . | . | 3.9% | . | .
COc1cc(OC)c(C2CC(=O)N3CN(c4ccccc4)CSC3=C2C#N)cc1OC (stereo unspecified) | ? | 6.8% | 8.91µM* | 8.7% | 8.0%
CN=c1nc(-c2ccccc2)n(-c2ccccc2)s1 | -1.9% | . | 7.94µM* | -1.7% | .
CC(=O)OC[C@]12CCC(C)=C[C@H]1O[C@@H]1[C@H](O)[C@@H](OC(C)=O)[C@@]2(C)[C@]12CO2 | 0.0% | -9.9% | 3.6% | 3.16µM* | 0.0%
Cc1nc2nc(-c3cccs3)cn2nc1C | -16.8% | -1.1% | -13.6% | ? | 28.2µM*
SMILES | Giardia FBPA inh | SARS PLpro yeast | TbPYK inhibitor | RE007 growth inh | LmPK inh
Cc1cccc(C(=O)N2CCCCCC2)c1 | 1.4% | 20.5% | -1.5% | 2.2% | 0.9%
O=C(N/N=C1\CCc2ccccc21)c1ccccc1O | -28.9% | -32.3% | -9.8% | -4.9% | 12.6µM*
CCC(=O)Oc1ccc(-c2nc(-c3cccnc3)no2)cc1 | 1.0% | 5.5% | -19.8% | ? | 7.94µM*
Cc1ccc2nc(-c3ccccc3)cn2c1 | -28.1% | -22.6% | 25.1µM* | 44.7µM* | 7.08µM*
CCCCCCCC(=O)CC[C@H]1[C@@H](C/C=C/CCCC(=O)OC(C)C)[C@@H](O)C[C@H]1O | . | . | -8.3% | . | .
COc1ccccc1OCC(=O)Nc1cc(-c2ccc(C)cc2)no1 | . | . | -2.9% | . | .
CC(C)(C)c1ccc(/C=N/NC(=S)NC2CCCCC2)cc1 | -0.6% | 20µM* | 6.5% | -10.4% | 1.8%
O=C(N/N=C/c1cccnc1)c1ccc(O)cc1 | 4.0% | 0.9% | -2.0% | 0.5% | 3.0%
Cc1ccsc1C=Nc1ccc(O)cc1 | 5.61µM* | -6.6% | -14.1% | -9.7% | -18.8%
Cc1cccc(Cn2ccn(Cc3ccc(Cl)cc3)c(=O)c2=O)c1 | . | . | -13.3% | . | .
C=CCN=c1scc(-c2ccco2)n1/N=C/c1ccc(O)c(O)c1O | 22.3µM* | -0.2% | ? | -18.8% | -2.5%
O=C1CC(N2CCC(O)(c3ccc(Br)cc3)CC2)C(=O)N1c1ccc(Cl)cc1 (stereo unspecified) | -1.8% | -71.3% | -0.6% | 10µM* | 1.2%
Cc1cc(C)cc(N2C(=O)C=CC2=O)c1 | . | . | 12.6µM* | 3.16µM* | .
CC(Sc1ncc(S(=O)(=O)c2ccc(C(C)C)cc2)c(N)n1)C(=O)Nc1ccccc1 (stereo unspecified) | . | . | -3.9% | . | .
COc1ccc(S(=O)(=O)Nc2ccc(O)c(Sc3ncn[nH]3)c2)cc1 | -21.5% | -0.1% | -6.5% | 4.9% | 2.2%
O=C1C(=O)c2c(C(=O)c3ccccc3)coc2-c2ccccc21 | 3.15µM* | -35.2% | -3.9% | 11.2µM* | 2.5%
O=C(CSc1cccc2cccnc12)N1CCCC1 | -8.4% | -7.1% | ? | 44.7µM* | -5.3%
Cc1occc1C(=O)N/N=C/c1ccc(N(C)C)cc1 | -0.6% | -3.7% | ? | ? | 10µM*
O=C(CSc1nnc(Cn2c(=O)sc3ccccc32)n1-c1ccccc1)N1CCCCCC1 | -1.7% | -12.2% | -1.7% | 10.1% | 6.3%
O=C(CC1N=C2c3ccccc3N=C(SCc3ccc(F)cc3)N2C1=O)NC1CCCCC1 (stereo unspecified) | . | . | 2.3% | . | .
NS(=O)(=O)c1ccc2nc(NC(=O)COc3ccc(Cl)cc3Cl)sc2c1 | . | . | -1.3% | . | .
CCc1ccc2c(CN(CC)Cc3nc4ccccc4c(=O)[nH]3)cc(=O)oc2c1 | -24.0% | 2.1% | 5.9% | 75.3% | 1.2%
O=C1/C(=C\c2cccs2)CCC/C1=C/c1cccs1 | . | . | 2.8% | . | .
COC(=O)c1nn(-c2ccc3c(c2)OCO3)cc1O | . | -2.3% | -0.7% | -21.2% | 17.8µM*
COc1cccc(-c2cn3nc(C)c(C)nc3n2)c1 | -0.1% | 3.8% | -27.9% | ? | 12.6µM*
SMILES | Giardia FBPA inh | SARS PLpro yeast | TbPYK inhibitor | RE007 growth inh | LmPK inh
Cc1c(NC(=O)CSc2ccc(Cl)cc2)c(=O)n(-c2ccccc2)n1C | 9.3% | -1.1% | 12.7% | -6.9% | 0.4%
CCC(=O)NC(c1ccc(C)cc1)c1cc([N+](=O)[O-])c2cccnc2c1O (stereo unspecified) | ? | 3.16µM* | ? | -9.3% | -1.4%
COc1cc(C=C2C(=O)C=CC2=O)ccc1O | . | . | 3.55µM* | 2µM* | .
CCC(=O)N1CCc2cc(S(=O)(=O)CCC(=O)N3CCN(c4cc(C)ccc4C)CC3)ccc21 | . | . | -2.5% | . | .
C#CC1(OC(C)=O)CCC2C3CCC4=CC(OC(C)=O)CCC4C3CCC21C (stereo unspecified) | . | . | -9.1% | . | .
CN(Cc1ccncc1)C1CC(=O)N(c2ccc(Cl)cc2)C1=O (stereo unspecified) | 6.6% | -12.0% | 1.6% | 50.1µM* | 1.6%
CCCCc1c(-c2cccc(Cl)c2)ncn1CCc1ccccc1OC | . | . | 7.8% | 44.7µM* | .

Compound activity (PubChem)
